Screens as filed in PubChem.
The full list was thinned out, with hits kept by preference.
Methyltransferases – Primary Screen for Target Class Profiling of Small Molecule Inhibitors of Methyltransferases; purified enzyme, MTase-Glo SAH luminescence; hits give low values; calls only at 40 µM; 25,000 compounds, 3.9% hits; AID 1745853, 2022; call rule not given here
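Each enzyme was assayed with SAM and its substrate. SAH formation detected by MTase-Glo luminescence; single-point 40 uM screen[…].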
Numbers without * were called inactive; i = inactive; + = active, no number. % is set by controls: 0 for no effect and ±100 for the full control effect.

SMILES | Methyltransferases
COc1cccc(CNC(=O)Nc2cccc(-c3ccc(N4CCCCC4)nn3)c2)c1 | i
CC1(C(=O)NC2CCCCC2)Cn2c(nc3ccccc32)C(=O)N1Cc1ccc2c(c1)OCO2 (stereo not drawn) | i
Cc1ccc(NC(=O)N2CCn3cccc3C2Cc2ccccc2)c(C)c1 (stereo not drawn) | i
O=C(Cn1nc2n(CCc3ccccc3)c(=O)c3ccccc3n2c1=O)Nc1cc(F)ccc1F | i
CC(C)Cn1c(=O)c2ccc(C(=O)NC(C)C)cc2n2c(=O)n(Cc3ccc(F)cc3)nc12 | i
Cn1c2c(c3ccccc31)C(C(=O)NCc1ccc(F)cc1)N(CCC1=CCCCC1)C(=O)CS2 (stereo not drawn) | i
O=C(c1ccccc1)N1CC2(CCCN2Cc2cccnc2)Cc2ccccc21 (stereo not drawn) | i
CN1C(=O)c2cc(C(=O)NCc3ccco3)nn2CC1(C)C(=O)NC1CCCCC1 (stereo not drawn) | i
CC1CCN(S(=O)(=O)c2ccc3c(ccn3CCC(=O)N3CCc4ccccc43)c2)CC1 | i
CC(C)n1c(=O)c2ccc(C(=O)NC3CCCCC3)cc2n2c(=O)n(CC(=O)NC3CCCC3)nc12 | i
CC1CCCCC1NC(=O)C1(C)Cn2c(ccc2-c2ccco2)C(=O)N1CCCc1ccccc1 (stereo not drawn) | i
CC(C)c1cc(-c2n[nH]c(=O)n2-c2ccc3c(ccn3C)c2)c(O)cc1O | +
Cc1c(Cl)cccc1NC(=O)N1CCn2c(C)ccc2C1C(C)C (stereo not drawn) | i
CN1C(=O)c2cc(C(=O)NCc3cccc(F)c3)nn2CC1(C)C(=O)NCc1ccc(F)cc1 (stereo not drawn) | i
Cc1ccc(N2C(=O)c3cc4occc4n3CC2(C)C(=O)NC2CCCCC2)cc1C (stereo not drawn) | i
CCOC(=O)c1ccc2c(c1)[C@@H]1C=CC[C@@H]1[C@H](c1cccc(Cl)c1)N2 | i
O=[N+]([O-])c1cccc2c(Br)[nH]nc12 | +
COc1ccc(CCNC(=O)Cn2ccc3cc(S(=O)(=O)N4CCCCC4)ccc32)c(OC)c1 | i
COc1ccc(OC)c2c1cc1n2CC(C)(C(=O)NC2CCCC2)N(CCN2CCOCC2)C1=O (stereo not drawn) | i
COc1ccc(CN2C(=O)c3cc(-c4ccccc4)nn3CC2(C)C(=O)NCc2ccccc2)cc1OC (stereo not drawn) | i
Cc1ccc(C)c(N2CCN(C(=O)CCc3nnc4n(CCCOC(C)C)c(=O)c5ccccc5n34)CC2)c1 | i
COCCCN1C(=O)c2cc3occc3n2CC1(C)C(=O)NC1CCCCC1 (stereo not drawn) | i
COc1ncc(-c2ccc3nccc(-c4ccnnc4)c3c2)cc1NS(=O)(=O)c1ccc(F)cc1F | +
CCn1cnnc1CC1CCN(C(=O)c2nccc3ccccc23)C1 (stereo not drawn) | i
CC1(C(=O)NC2CCCCC2)Cn2c(cc3occc32)C(=O)N1Cc1cccc(Cl)c1 (stereo not drawn) | i
SMILES | Methyltransferases
CC1CCCC(NC(=O)C2(C)Cn3c(ccc3-c3ccco3)C(=O)N2Cc2cccs2)C1C (stereo not drawn) | i
C=C1C(=O)OC2C(OC(=O)C=C(C)C)C(C)=C3C(=O)C=C(C)C3C(O)C12 (stereo not drawn) | +
Fc1cccc(-c2nnn3c2nc(NCCc2ccccc2)c2ccccc23)c1 | +
O=C(CCc1nnc2n(Cc3ccc(F)cc3)c(=O)c3ccccc3n12)NCCCN1CCCC1=O | i
CCN(CC)C(=S)SSC(=S)N(CC)CC | +
CCCn1c(=O)c2ccc(C(=O)NC(C)C)cc2n2c(=O)n(CC(=O)NCc3ccc(Cl)cc3)nc12 | i
CCOC(=O)C1CCN(C(=O)CN(C)S(=O)(=O)c2ccc3c(c2)CC(C)N3C(C)=O)CC1 (stereo not drawn) | i
CC1CC(=O)C2=C(O1)OC1(C)CCC3C(C)(C)C=CC(=O)C3(C)C1C2 (stereo not drawn) | +
Cc1ccc(CNC(=O)Cn2nc3n(C(C)C)c(=O)c4ccc(C(=O)NC(C)C)cc4n3c2=O)cc1 | i
COc1ccc(C(=O)Cn2nc3n(Cc4ccccc4)c(=O)c4ccccc4n3c2=O)cc1 | i
Cc1cc2c(cc3n2CC(C)(C(=O)NC2CCCCCC2)N(CCC(C)C)C3=O)o1 (stereo not drawn) | i
CCN(CC)CCNC(=O)CCc1nnc2n(Cc3ccccc3)c(=O)c3ccccc3n12 | i
c1cc(N[C@@H]2CCNC2)nc(-c2cnc3ccc(-c4cn[nH]c4)cn23)c1 | +
